From PubChem BioAssay (NCATS) come the findings set out here.

The nature of assay [1]: qHTS profiling of the MIPE4 collection as inhibitors of Plasmodium falciparum (3D7) proliferation (AID 743344).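 Further: scaled between DMSO vehicle wells and 0.29 µM artemisinin as full inhibition.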 Particulars: P. falciparum 3D7 in erythrocytes, SYBR Green DNA fluorescence, 72 h; at 28.5 µM unless noted. A digest of the protocol:
(§1)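 Parasite DNA was quantified by SYBR Green I fluorescence (ex 485, em 535 nm) after overnight lysis in saponin/Triton buffer at room temperature. Cultures at 0.3% parasitemia and 2.5% hematocrit were first exposed to compound for 72 h at 37 C; signals were normalised to artemisinin (0.29 uM) and vehicle wells.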
For orientation: In qHTS, concentration-response curves come from the screen itself.

A short description of assay [2]: qHTS profiling of the MIPE4 collection as inhibitors of Plasmodium falciparum (DD2) proliferation (AID 743345). Particulars: P. falciparum Dd2 in erythrocytes, SYBR Green DNA, 72 h; at 28.5 µM unless noted. Put shortly: as §1
Assay [3] in a line: qHTS profiling of the MIPE4 collection as inhibitors of Plasmodium falciparum (DD2) proliferation (Rep 2) (AID 743346). Particulars: P. falciparum Dd2 in erythrocytes, SYBR Green DNA, 72 h; at 28.5 µM unless noted. A digest of the protocol: as §1
A short description of assay [4]: qHTS profiling of the MIPE4 collection as inhibitors of Plasmodium falciparum (HB3) proliferation (AID 743347).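 Further: plate controls were DMSO vehicle wells for no effect and artemisinin wells for full effect.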 As to conditions: P. falciparum HB3 in erythrocytes, SYBR Green DNA, 72 h; at 28.5 µM unless noted. A digest of the protocol:
as §1

The nature of assay [5]: High-throughput drug toxicity screening in the BPDCN cell line Gen2.2 (AID 1224824).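 Further: cells exposed to compounds for 48 h before reading.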 As to conditions: Gen2.2 BPDCN cells; at 45.8 µM (top of the series) unless noted. Put shortly:
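Readout is ATP luminescence from Gen2.2 cells after two days of drug exposure in serum-containing medium at 37 °C. Values express percent activity, with vehicle defining full signal and 9.2 uM bortezomib defining zero.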

Assay [6] in a line: High-throughput drug toxicity screening in the BPDCN cell line Cal-1 (AID 1224825). As to conditions: Cal-1 BPDCN cell viability, qHTS; at 45.8 µM (top of the series) unless noted. Put shortly: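 CellTiter-Glo luminescence after 48 h compound exposure; percent activity scaled with DMSO as 100% and bortezomib (9.2 uM final) as 0%. Cal-1 cells seeded at 500/well in RPMI, 10% FBS, no phenol red.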

For the compound `CCCCCCCCCC(=O)N[C@@H](Cc1c[nH]c2ccccc12)C(=O)N[C@H](CC(N)=O)C(=O)N[C@@H](CC(=O)O)C(=O)N[C@@H]1C(=O)NCC(=O)N[C@@H](CCCN)C(=O)N[C@@H](CC(=O)O)C(=O)N[C@H](C)C(=O)N[C@@H](CC(=O)O)C(=O)NCC(=O)N[C@H](CO)C(=O)N[C@@H]([C@@H](C)CC(=O)O)C(=O)N[C@@H](CC(=O)c2ccccc2N)C(=O)O[C@@H]1C`, the parasite growth, % of DMSO control in assay [1] was found to be 409%. Besides, the parasite growth remaining, % of DMSO control (lower = more inhibition) in assay [2] came to 96.7%. In addition, the parasite growth, % of control (lower = inhibition) in assay [3] came out at 108%. Moreover, the growth, % of control in assay [4] stood at 299%. Besides, in assay [5], the cell viability, % of control (lower = more cytotoxic) stood at 128%. For the same compound, in assay [6], the viability (% of control) stood at 108%.
The compound `O=C(O)CO.[NH2-].[NH2-].[Pt+2]` registered a parasite growth, % of DMSO control in assay [1] of 92.3%. Further, the parasite growth remaining, % of DMSO control (lower = more inhibition) in assay [2] was 95.3%. Also, the parasite growth, % of control (lower = inhibition) in assay [3] worked out at 83.9%. The compound also yielded a growth, % of control in assay [4] of 94.7%. Moreover, the cell viability, % of control (lower = more cytotoxic) in assay [5] was determined as 124%. The viability (% of control) in assay [6] is 100%.
Regarding `COc1cccc(-c2ccc(NC(=O)C3=C(C(=O)O)CCC3)c(F)c2)c1`, the parasite growth, % of DMSO control in assay [1] came to 64.2%. Moreover, the parasite growth remaining, % of DMSO control (lower = more inhibition) in assay [2] was determined as 90.8%. For the same compound, in assay [3], the parasite growth, % of control (lower = inhibition) worked out at 53%. Also, the growth, % of control in assay [4] amounted to 78.8%. In assay [5], the cell viability, % of control (lower = more cytotoxic) was determined as 19%. The viability (% of control) in assay [6] turned out to be 4.11%.
`C=CC(=O)Nc1cccc(Oc2nc(Nc3ccc(N4CCN(C)CC4)cc3)ncc2Cl)c1`: the parasite growth, % of DMSO control in assay [1] is 8.39%. Moreover, the parasite growth remaining, % of DMSO control (lower = more inhibition) in assay [2] was 16.8%. The parasite growth, % of control (lower = inhibition) in assay [3] stood at 34.6%. For the same compound, the growth, % of control in assay [4] worked out at 5.58%. For the same compound, the cell viability, % of control (lower = more cytotoxic) in assay [5] came out at 8.16%. Besides, the viability (% of control) in assay [6] came to 2.81%.
`COCCOc1ccc2c(c1)ncn2-c1ccc2cccc(N3CCC(N)CC3)c2n1` came in with a parasite growth, % of DMSO control in assay [1] of 5.56%. The parasite growth remaining, % of DMSO control (lower = more inhibition) in assay [2] is 7.14%. Further, the parasite growth, % of control (lower = inhibition) in assay [3] came to 13.1%. The growth, % of control in assay [4] is 4.14%. Moreover, in assay [5], the cell viability, % of control (lower = more cytotoxic) came out at 3.06%. Moreover, the viability (% of control) in assay [6] came to 1.98%.
Consider `COc1ccc(CC2c3cc(OC)c(OC)cc3CC[N+]2(C)CCC(=O)OCCCCCOC(=O)CC[N+]2(C)CCc3cc(OC)c(OC)cc3C2Cc2ccc(OC)c(OC)c2)cc1OC` (configuration not stated), for which, in assay [1], the parasite growth, % of DMSO control turned out to be 57.8% [at 5.51 µM]. The parasite growth remaining, % of DMSO control (lower = more inhibition) in assay [2] worked out at 93.6% [at 5.51 µM]. Also, the parasite growth, % of control (lower = inhibition) in assay [3] came to 58.2% [at 5.51 µM]. In assay [4], the growth, % of control is 85.6% [at 5.51 µM]. Further, the cell viability, % of control (lower = more cytotoxic) in assay [5] came out at 45.2% [at 5.15 µM]. Moreover, in assay [6], the viability (% of control) is 99% [at 5.15 µM].
For `CC(=O)Nc1nc(C)c(-c2ccc(Cl)c(S(=O)(=O)NCCO)c2)s1`, the parasite growth, % of DMSO control in assay [1] worked out at 4.79%. Further, in assay [2], the parasite growth remaining, % of DMSO control (lower = more inhibition) stood at 7.49%. Besides, in assay [3], the parasite growth, % of control (lower = inhibition) was found to be 10%. In addition, the growth, % of control in assay [4] stood at 2.77%. Moreover, the cell viability, % of control (lower = more cytotoxic) in assay [5] was determined as 17.8%. Further, the viability (% of control) in assay [6] was 18.7%.
Compound `Cc1c(C)n(Cc2ccc(-c3ccccc3C(=O)O)cc2)c2ccc(C(=O)N[C@@H](C)c3ccc([N+](=O)[O-])cc3)cc12` displayed a parasite growth, % of DMSO control in assay [1] of 25.4%. For the same compound, the parasite growth remaining, % of DMSO control (lower = more inhibition) in assay [2] stood at 30.3%. In addition, the parasite growth, % of control (lower = inhibition) in assay [3] came to 20.8%. The same compound gave a growth, % of control in assay [4] of 7.19%. The cell viability, % of control (lower = more cytotoxic) in assay [5] was determined as 21.6%. Further, the viability (% of control) in assay [6] stood at 8.82%.
`Cc1nc2ccc(CN(C)c3ccc(C(=O)N[C@@H](CCC(=O)O)C(=O)O)s3)cc2c(=O)[nH]1`: the parasite growth, % of DMSO control in assay [1] amounted to 211%. For the same compound, the parasite growth remaining, % of DMSO control (lower = more inhibition) in assay [2] came out at 106%. In assay [3], the parasite growth, % of control (lower = inhibition) was found to be 54.1%. In assay [4], this compound came in with a growth, % of control of 424%. Besides, the cell viability, % of control (lower = more cytotoxic) in assay [5] is 185%. The viability (% of control) in assay [6] is 32.8%.
In assay [1], `CC1(C)O[C@@H]2C[C@@H]3[C@H]4C[C@@H](F)C5=CC(=O)C=C[C@]5(C)[C@@]4(F)[C@@H](O)C[C@]3(C)[C@]2(C(=O)CO)O1` came in with a parasite growth, % of DMSO control of 53.6%. In addition, in assay [2], the parasite growth remaining, % of DMSO control (lower = more inhibition) was found to be 97%. Further, in assay [3], the parasite growth, % of control (lower = inhibition) stood at 53.7%. In assay [4], this compound yielded a growth, % of control of 76%. Besides, the cell viability, % of control (lower = more cytotoxic) in assay [5] turned out to be 45.3%. Besides, the viability (% of control) in assay [6] worked out at 54.5%.
Turning to `Cc1ccc(CN2CCNCC2)cc1NC(=O)CNc1ccc(F)c(F)c1`, the parasite growth, % of DMSO control in assay [1] is 55.3%. The parasite growth remaining, % of DMSO control (lower = more inhibition) in assay [2] was 103%. Besides, in assay [3], the parasite growth, % of control (lower = inhibition) came out at 63%. For the same compound, in assay [4], the growth, % of control was determined as 60.8%. Further, in assay [5], the cell viability, % of control (lower = more cytotoxic) stood at 124%. The viability (% of control) in assay [6] amounted to 103%.
`Cn1cc(-c2ccncc2)c(-c2ccc(OCc3ccc4ccccc4n3)cc2)n1`: the parasite growth, % of DMSO control in assay [1] stood at 83.3%. Also, in assay [2], the parasite growth remaining, % of DMSO control (lower = more inhibition) was determined as 98.3%. Also, the parasite growth, % of control (lower = inhibition) in assay [3] was found to be 82.2%. The same compound had a growth, % of control in assay [4] of 65.2%. In addition, the cell viability, % of control (lower = more cytotoxic) in assay [5] came out at 56.4%. The viability (% of control) in assay [6] came out at 38.2%.
